# From ChEMBL document CHEMBL3433997, “St. Jude Leishmania screening dataset” (2016)
# Tests used:
# Assay type in all cases: functional
# [1] = target: Solute carrier family 2, facilitated glucose transporter member 1 (Homo sapiens) (UniProt P11166); experiment: ST_JUDE_LEISH: Cytotoxicity at 2uM final concentration against transgenic Leishmania Mexicana promastigotes LmGLUT1 that are glucose transport deficient and complemented with the human glucose transporter GLUT1. Activity is measured by DNA content using SYBR green in vitro
# [2] = target: Hexose transporter 1 (Plasmodium falciparum) (UniProt O97467); experiment: ST_JUDE_LEISH: Cytotoxicity at 2uM final concentration against transgenic Leishmania Mexicana promastigotes LmPfHT that are glucose transport deficient and complemented with the Plasmodium falciparum hexose transporter. Activity is measured by DNA content using SYBR green in vitro
# [3] = target: Glucose transporter (Leishmania mexicana) (UniProt O61059); experiment: ST_JUDE_LEISH: Cytotoxicity at 2uM final concentration against transgenic Leishmania Mexicana promastigotes LmGT2 that are glucose transport deficient and complemented with the L. Mexicana glucose transporter 2. Activity is measured by DNA content using SYBR green in vitro
# Solute carrier family 2, facilitated glucose transporter member 1 (Homo sapiens), sequence (P11166 whole entry): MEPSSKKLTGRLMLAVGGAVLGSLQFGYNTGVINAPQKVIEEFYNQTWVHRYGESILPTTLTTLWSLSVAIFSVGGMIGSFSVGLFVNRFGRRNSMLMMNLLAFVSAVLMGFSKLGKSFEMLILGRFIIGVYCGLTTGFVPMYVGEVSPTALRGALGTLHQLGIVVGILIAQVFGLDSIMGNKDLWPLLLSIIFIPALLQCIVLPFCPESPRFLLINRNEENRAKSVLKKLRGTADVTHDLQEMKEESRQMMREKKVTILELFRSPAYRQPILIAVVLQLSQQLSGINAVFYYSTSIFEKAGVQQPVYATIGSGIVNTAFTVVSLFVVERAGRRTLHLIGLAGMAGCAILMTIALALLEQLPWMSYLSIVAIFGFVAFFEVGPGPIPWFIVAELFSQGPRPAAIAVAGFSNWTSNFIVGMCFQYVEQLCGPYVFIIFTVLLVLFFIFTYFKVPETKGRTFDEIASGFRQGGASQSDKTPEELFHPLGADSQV
SMILES,inhibition [1] [%],inhibition [2] [%],inhibition [3] [%]
Cn1c(=O)c2nc(-c3ccc(Cl)cc3)nnc2n(CCCC#N)c1=O,7.35,7.41,6.19
Cc1nnc2c(N(C(=O)NCCc3ccccc3)C(=O)NCCc3ccccc3)cc3cc(Cl)ccc3n12,11.2,10.1,8.99
CC(C)(C)c1ccc(N2C(N)=NC(N)=NC2(C)C)cc1,-0.57,0.01,1.34
COc1cc2nc(N3CCC(CNC(=O)c4ccc(-c5ccc(C#N)cc5C)cc4)CC3)nc(N)c2cc1OC,1.67,1.27,0.49
CCCCNC(=O)[C@@H](NC(=O)c1ccc(O)c(-c2ccc(Cl)c(Cl)c2)c1)C(C)C,4.49,4.37,3.47
CC1CCN(C(=O)[C@H](Cc2c[nH]c3ccccc23)NS(=O)(=O)c2ccc(Cl)cc2)CC1,1.32,2.42,13.7
O=S(=O)(NCCN1CCCC1)c1cccc(-c2ccccc2CNC2Cc3ccccc3C2)c1,60.1,16,10.6
CCOc1cc(CC)ccc1C1CCN(CCN2CCC(NC(=O)c3ccc(-c4ccc(C(C)=O)cc4)cc3)CC2)CC1,1.17,1.9,1.24
Cc1ccc2nc(Cl)c3cc(C(=O)NCCCN4CCCC4)sc3c2c1,8.7,10.2,9.6
COc1ccc2nccc([C@@H](O)CN3CCC(NC(=O)/C=C/c4cccc(-c5ccccc5)c4)CC3)c2c1,7.76,6.73,0.36
COc1ccc(CNCCc2cccs2)cc1-c1cccc(S(=O)(=O)NCCN2CCCC2)c1,2.17,2.94,0.9
COc1cc2nc(NCCc3ccccc3)nc(NC(C)c3ccccc3)c2cc1OC (stereo unspecified),7.18,6.76,3.19
